# Experimental data published in the supplement of paper PMC4466140.
# B1: unnamed (peptide)
# chain: NPNRRAPRRPLSTQH
# B2: unnamed (peptide)
# chain: SSTPTTPERPKRKSG
# How the values were obtained:
# Test in all cases: SPOT peptide array binding signal intensity (averaged, normalized) (arbitrary units (background-subtracted, floor 0; scale differs between SH3 domains)); higher = stronger binding of the SH3 domain to the peptide
# AgAbp1 = target: AgAbp1
# Method in brief: (§1)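 To measure binding, SH3 domains from four yeast species were fused to GST, expressed in E. coli BL21(DE3) and purified on glutathione Sepharose. Each domain was incubated at 10 μg/ml overnight at 4°C on cellulose membranes with synthetic 15-mer peptides whose cysteines were replaced by serines. Anti-GST antibody, an HRP anti-mouse secondary and luminol were used for detection, and images were quantified with Genespotter. Reported binding signal is normalized, background-subtracted spot intensity averaged over replicates, in arbitrary units that differ between domains.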
# AgBbc1 = target: AgBbc1
# Method in brief: as §1
# AgBem1-D1 = target: AgBem1-D1
# Method in brief: as §1
# AgBzz1-D1 = target: AgBzz1-D1
# Method in brief: as §1
# AgBzz1-D2 = target: AgBzz1-D2
# Method in brief: as §1
# AgCyk3 = target: AgCyk3
# Method in brief: as §1
# AgFus1 = target: AgFus1
# Method in brief: as §1
# AgHof1 = target: AgHof1
# Method in brief: as §1
# AgHse1 = target: AgHse1
# Method in brief: as §1
# AgLsb1 = target: AgLsb1
# Method in brief: as §1
# AgLsb4 = target: AgLsb4
# Method in brief: as §1
# AgMyo5 = target: AgMyo5
# Method in brief: as §1
# AgNbp2 = target: AgNbp2
# Method in brief: as §1
# AgRvs167 = target: AgRvs167
# Method in brief: as §1
# AgSho1 = target: AgSho1
# Method in brief: as §1
# AgSla1-D1-D2 = target: AgSla1-D1-D2
# Method in brief: as §1
# AgSla1-D3 = target: AgSla1-D3
# Method in brief: as §1
# CaAbp1-D1 = target: CaAbp1-D1
# Method in brief: as §1
# CaAbp1-D2 = target: CaAbp1-D2
# Method in brief: as §1
# CaBbc1 = target: CaBbc1
# Method in brief: as §1
# CaBem1-D1 = target: CaBem1-D1
# Method in brief: as §1
# CaBzz1-D1 = target: CaBzz1-D1
# Method in brief: as §1
# CaBzz1-D2 = target: CaBzz1-D2
# Method in brief: as §1
# CaCyk3 = target: CaCyk3
# Method in brief: as §1
# CaFus1 = target: CaFus1
# Method in brief: as §1
# CaHof1 = target: CaHof1
# Method in brief: as §1
# CaHse1 = target: CaHse1
# Method in brief: as §1
# CaLsb1 = target: CaLsb1
# Method in brief: as §1
# CaLsb4 = target: CaLsb4
# Method in brief: as §1
# CaMyo5 = target: CaMyo5
# Method in brief: as §1
# CaNbp2 = target: CaNbp2
# Method in brief: as §1
# CaRvs167 = target: CaRvs167
# Method in brief: as §1
# CaRvs167-3 = target: CaRvs167-3
# Method in brief: as §1
# CaSho1 = target: CaSho1
# Method in brief: as §1
# CaSla1-D1-D2 = target: CaSla1-D1-D2
# Method in brief: as §1
# CaSla1-D3 = target: CaSla1-D3
# Method in brief: as §1
# ScAbp1 = target: ScAbp1
# Method in brief: as §1
# ScBbc1 = target: ScBbc1
# Method in brief: as §1
# ScBem1-D1 = target: ScBem1-D1
# Method in brief: as §1
# ScBzz1-D1 = target: ScBzz1-D1
# Method in brief: as §1
# ScBzz1-D2 = target: ScBzz1-D2
# Method in brief: as §1
# ScCyk3 = target: ScCyk3
# Method in brief: as §1
# ScFus1 = target: ScFus1
# Method in brief: as §1
# ScHof1 = target: ScHof1
# Method in brief: as §1
# ScHse1 = target: ScHse1
# Method in brief: as §1
# ScLsb1 = target: ScLsb1
# Method in brief: as §1
# ScLsb2 = target: ScLsb2
# Method in brief: as §1
# ScLsb3 = target: ScLsb3
# Method in brief: as §1
# ScLsb4 = target: ScLsb4
# Method in brief: as §1
# ScMyo3 = target: ScMyo3
# Method in brief: as §1
# ScMyo5 = target: ScMyo5
# Method in brief: as §1
# ScNbp2 = target: ScNbp2
# Method in brief: as §1
# ScPex13 = target: ScPex13
# Method in brief: as §1
# ScRvs167 = target: ScRvs167
# Method in brief: as §1
# ScSho1 = target: ScSho1
# Method in brief: as §1
# ScSla1-D1-D2 = target: ScSla1-D1-D2
# Method in brief: as §1
# ScSla1-D3 = target: ScSla1-D3
# Method in brief: as §1
# SpAbp1-D1 = target: SpAbp1-D1
# Method in brief: as §1
# SpBbc1 = target: SpBbc1
# Method in brief: as §1
# SpBzz1-D1 = target: SpBzz1-D1
# Method in brief: as §1
# SpBzz1-D2 = target: SpBzz1-D2
# Method in brief: as §1
# SpCyk3 = target: SpCyk3
# Method in brief: as §1
# SpHof1 = target: SpHof1
# Method in brief: as §1
# SpHof1-2 = target: SpHof1-2
# Method in brief: as §1
# SpHof1-3 = target: SpHof1-3
# Method in brief: as §1
# SpHse1 = target: SpHse1
# Method in brief: as §1
# SpLsb1 = target: SpLsb1
# Method in brief: as §1
# SpLsb4 = target: SpLsb4
# Method in brief: as §1
# SpMyo1 = target: SpMyo1
# Method in brief: as §1
# SpNbp2 = target: SpNbp2
# Method in brief: as §1
# SpPex13 = target: SpPex13
# Method in brief: as §1
# SpRvs167 = target: SpRvs167
# Method in brief: as §1
# SpSla1-D1-D2 = target: SpSla1-D1-D2
# Method in brief: as §1
# SpSla1-D3 = target: SpSla1-D3
# Method in brief: as §1
binder,measurement,setting,value
B1,SPOT peptide array binding signal intensity,AgAbp1,134
same,SPOT peptide array binding signal intensity,AgBbc1,248
same,SPOT peptide array binding signal intensity,AgBem1-D1,136
same,SPOT peptide array binding signal intensity,AgBzz1-D1,18.5
same,SPOT peptide array binding signal intensity,AgBzz1-D2,96
same,SPOT peptide array binding signal intensity,AgCyk3,1
same,SPOT peptide array binding signal intensity,AgFus1,492
same,SPOT peptide array binding signal intensity,AgHof1,37.8
same,SPOT peptide array binding signal intensity,AgHse1,1700
same,SPOT peptide array binding signal intensity,AgLsb1,9.75
same,SPOT peptide array binding signal intensity,AgLsb4,110
same,SPOT peptide array binding signal intensity,AgMyo5,1.5
same,SPOT peptide array binding signal intensity,AgNbp2,1950
same,SPOT peptide array binding signal intensity,AgRvs167,≤ 0
same,SPOT peptide array binding signal intensity,AgSho1,100
same,SPOT peptide array binding signal intensity,AgSla1-D1-D2,484
same,SPOT peptide array binding signal intensity,AgSla1-D3,18
same,SPOT peptide array binding signal intensity,CaAbp1-D1,660
same,SPOT peptide array binding signal intensity,CaAbp1-D2,806
same,SPOT peptide array binding signal intensity,CaBbc1,1050
same,SPOT peptide array binding signal intensity,CaBem1-D1,184
same,SPOT peptide array binding signal intensity,CaBzz1-D1,90
same,SPOT peptide array binding signal intensity,CaBzz1-D2,104
same,SPOT peptide array binding signal intensity,CaCyk3,189
same,SPOT peptide array binding signal intensity,CaFus1,374
same,SPOT peptide array binding signal intensity,CaHof1,≤ 0
same,SPOT peptide array binding signal intensity,CaHse1,108
same,SPOT peptide array binding signal intensity,CaLsb1,≤ 0
same,SPOT peptide array binding signal intensity,CaLsb4,330
same,SPOT peptide array binding signal intensity,CaMyo5,1.5
same,SPOT peptide array binding signal intensity,CaNbp2,4120
same,SPOT peptide array binding signal intensity,CaRvs167,19
same,SPOT peptide array binding signal intensity,CaRvs167-3,66
same,SPOT peptide array binding signal intensity,CaSho1,562
same,SPOT peptide array binding signal intensity,CaSla1-D1-D2,622
same,SPOT peptide array binding signal intensity,CaSla1-D3,12.2
same,SPOT peptide array binding signal intensity,ScAbp1,154
same,SPOT peptide array binding signal intensity,ScBbc1,185
same,SPOT peptide array binding signal intensity,ScBem1-D1,28.5
same,SPOT peptide array binding signal intensity,ScBzz1-D1,30.5
same,SPOT peptide array binding signal intensity,ScBzz1-D2,8
same,SPOT peptide array binding signal intensity,ScCyk3,109
same,SPOT peptide array binding signal intensity,ScFus1,402
same,SPOT peptide array binding signal intensity,ScHof1,1.25
same,SPOT peptide array binding signal intensity,ScHse1,2480
same,SPOT peptide array binding signal intensity,ScLsb1,65
same,SPOT peptide array binding signal intensity,ScLsb2,12
same,SPOT peptide array binding signal intensity,ScLsb3,1470
same,SPOT peptide array binding signal intensity,ScLsb4,35
same,SPOT peptide array binding signal intensity,ScMyo3,20
same,SPOT peptide array binding signal intensity,ScMyo5,8.75
same,SPOT peptide array binding signal intensity,ScNbp2,4200
same,SPOT peptide array binding signal intensity,ScPex13,23.5
same,SPOT peptide array binding signal intensity,ScRvs167,46.5
same,SPOT peptide array binding signal intensity,ScSho1,984
same,SPOT peptide array binding signal intensity,ScSla1-D1-D2,1340
same,SPOT peptide array binding signal intensity,ScSla1-D3,7
same,SPOT peptide array binding signal intensity,SpAbp1-D1,313
same,SPOT peptide array binding signal intensity,SpBbc1,50.5
same,SPOT peptide array binding signal intensity,SpBzz1-D1,352
same,SPOT peptide array binding signal intensity,SpBzz1-D2,32.2
same,SPOT peptide array binding signal intensity,SpCyk3,1
same,SPOT peptide array binding signal intensity,SpHof1,342
same,SPOT peptide array binding signal intensity,SpHof1-2,8.5
same,SPOT peptide array binding signal intensity,SpHof1-3,166
same,SPOT peptide array binding signal intensity,SpHse1,1390
same,SPOT peptide array binding signal intensity,SpLsb1,11
same,SPOT peptide array binding signal intensity,SpLsb4,906
same,SPOT peptide array binding signal intensity,SpMyo1,84.5
same,SPOT peptide array binding signal intensity,SpNbp2,498
same,SPOT peptide array binding signal intensity,SpPex13,48.5
same,SPOT peptide array binding signal intensity,SpRvs167,17
same,SPOT peptide array binding signal intensity,SpSla1-D1-D2,1
same,SPOT peptide array binding signal intensity,SpSla1-D3,32
B2,SPOT peptide array binding signal intensity,AgAbp1,128
same,SPOT peptide array binding signal intensity,AgBbc1,2110
same,SPOT peptide array binding signal intensity,AgBem1-D1,≤ 0
same,SPOT peptide array binding signal intensity,AgBzz1-D1,36.5
same,SPOT peptide array binding signal intensity,AgBzz1-D2,21
same,SPOT peptide array binding signal intensity,AgCyk3,2
same,SPOT peptide array binding signal intensity,AgFus1,≤ 0
same,SPOT peptide array binding signal intensity,AgHof1,≤ 0
same,SPOT peptide array binding signal intensity,AgHse1,≤ 0
same,SPOT peptide array binding signal intensity,AgLsb1,1
same,SPOT peptide array binding signal intensity,AgLsb4,602
same,SPOT peptide array binding signal intensity,AgMyo5,≤ 0
same,SPOT peptide array binding signal intensity,AgNbp2,≤ 0
same,SPOT peptide array binding signal intensity,AgRvs167,18.3
same,SPOT peptide array binding signal intensity,AgSho1,≤ 0
same,SPOT peptide array binding signal intensity,AgSla1-D1-D2,≤ 0
same,SPOT peptide array binding signal intensity,AgSla1-D3,1.25
same,SPOT peptide array binding signal intensity,CaAbp1-D1,514
same,SPOT peptide array binding signal intensity,CaAbp1-D2,1000
same,SPOT peptide array binding signal intensity,CaBbc1,2820
same,SPOT peptide array binding signal intensity,CaBem1-D1,8
same,SPOT peptide array binding signal intensity,CaBzz1-D1,63.5
same,SPOT peptide array binding signal intensity,CaBzz1-D2,36.2
same,SPOT peptide array binding signal intensity,CaCyk3,166
same,SPOT peptide array binding signal intensity,CaFus1,48.5
same,SPOT peptide array binding signal intensity,CaHof1,0.5
same,SPOT peptide array binding signal intensity,CaHse1,≤ 0
same,SPOT peptide array binding signal intensity,CaLsb1,≤ 0
same,SPOT peptide array binding signal intensity,CaLsb4,7900
same,SPOT peptide array binding signal intensity,CaMyo5,0.25
